From PubChem BioAssay (NCATS)
Inconclusive results are not listed. A call without a number means that no potency is given here. Activity calls are given as the source filed them. Calls come from the whole dose curve; as a rule, active = well fitted curve in the direction sought with a large enough effect; inconclusive = small, poorly fitted or top-dose-only effect, or another doubt; inactive = no such curve, though single readings can be large; an effect the other way counts as inactive or inconclusive. Where a SMILES comes first, the peptide text is derived from it. [ ]: non-standard residue; d: D form. pGlu = O=C1CC[C@@H](C(=O)O)N1; Thz = O=C(O)[C@@H]1CSCN1

target: phosphoglycerate mutase (Leishmania major) (UniProt Q4Q090); assay: qHTS Validation Assay to Find Inhibitors of Phosphoglycerate Mutase (AID 504548); details: biochemical enzyme activity; Potency: inhibition qHTS; series mostly up to 57.5 µM;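 note: end-point luminescence from Kinase-GloPlus after the PGAM reaction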
Summary of the method: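 Inhibition of L. major PGAM was assessed by Kinase-GloPlus luminescence following a 45-minute room-temperature reaction with enzyme at 1.25nM final.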

Chain of phosphoglycerate mutase (Leishmania major) (Q4Q090 1-553): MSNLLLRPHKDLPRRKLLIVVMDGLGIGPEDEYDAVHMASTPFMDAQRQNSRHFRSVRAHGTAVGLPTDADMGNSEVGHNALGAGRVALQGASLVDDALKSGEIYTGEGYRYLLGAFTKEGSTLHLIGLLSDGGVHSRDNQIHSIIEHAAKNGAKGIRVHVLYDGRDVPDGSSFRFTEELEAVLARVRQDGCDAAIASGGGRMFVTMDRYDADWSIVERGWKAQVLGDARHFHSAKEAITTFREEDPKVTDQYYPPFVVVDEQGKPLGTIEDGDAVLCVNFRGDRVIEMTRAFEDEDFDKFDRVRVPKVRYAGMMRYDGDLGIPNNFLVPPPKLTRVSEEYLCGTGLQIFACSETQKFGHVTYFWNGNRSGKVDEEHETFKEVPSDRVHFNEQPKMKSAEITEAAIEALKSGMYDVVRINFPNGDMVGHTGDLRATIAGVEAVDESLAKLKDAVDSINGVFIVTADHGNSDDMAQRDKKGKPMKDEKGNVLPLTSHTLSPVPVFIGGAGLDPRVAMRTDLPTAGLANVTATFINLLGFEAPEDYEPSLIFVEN

| SMILES | Potency |
| --- | --- |
| O=C1C(SCCO)=C(SCCO)C(=O)c2ccccc21 | inactive |
| CO/N=C(\C(=O)N[C@@H]1C(=O)N2C(C(=O)O)=C(COC(C)=O)CS[C@H]12)c1csc(N)n1 | inactive |
| N#C/C(=C\c1ccc(O)c(O)c1)C(=O)NCCCc1ccccc1 | inactive |

target: Ubiquitin carboxyl-terminal hydrolase 1 (Homo sapiens) (UniProt O94782); assay: Inhibitors of USP1/UAF1: Pilot qHTS (AID 504865); details: purified USP1/UAF1, Ub-rhodamine cleavage fluorescence; series mostly up to 114 µM; note: nearly all actives have a fitted effect of over 35% in size; note: potency is the fitted concentration of half-maximal effect
Summary of the method: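 Enzyme-free wells gave the negative control, while test wells held 1nM USP1/UAF1 preincubated with compound for 15 min at room temperature. Ub-Rho at 150nM final started the reaction, and fluorescence at 480/540 nm was recorded kinetically.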

Chain of Ubiquitin carboxyl-terminal hydrolase 1 (Homo sapiens) (O94782 whole entry, looked up): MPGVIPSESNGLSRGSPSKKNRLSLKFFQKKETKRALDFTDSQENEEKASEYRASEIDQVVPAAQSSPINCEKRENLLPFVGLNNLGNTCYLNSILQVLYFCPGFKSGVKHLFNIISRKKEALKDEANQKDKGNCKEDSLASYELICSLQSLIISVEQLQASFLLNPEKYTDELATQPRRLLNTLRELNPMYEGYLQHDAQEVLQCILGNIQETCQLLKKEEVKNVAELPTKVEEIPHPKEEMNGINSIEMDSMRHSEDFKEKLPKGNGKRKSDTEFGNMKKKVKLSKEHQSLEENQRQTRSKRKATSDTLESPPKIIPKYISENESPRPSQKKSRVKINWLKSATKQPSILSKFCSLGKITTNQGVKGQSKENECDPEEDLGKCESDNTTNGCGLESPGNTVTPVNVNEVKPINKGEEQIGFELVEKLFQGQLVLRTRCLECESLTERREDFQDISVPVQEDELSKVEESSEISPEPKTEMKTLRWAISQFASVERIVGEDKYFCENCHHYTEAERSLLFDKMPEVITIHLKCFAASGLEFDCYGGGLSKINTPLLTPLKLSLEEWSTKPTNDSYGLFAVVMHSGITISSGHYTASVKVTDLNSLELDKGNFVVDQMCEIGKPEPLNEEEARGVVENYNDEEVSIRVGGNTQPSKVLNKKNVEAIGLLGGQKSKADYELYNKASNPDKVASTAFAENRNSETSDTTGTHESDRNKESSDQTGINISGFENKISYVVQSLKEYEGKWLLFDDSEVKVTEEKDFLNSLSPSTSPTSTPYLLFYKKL

| SMILES | Potency |
| --- | --- |
| Oc1c(Br)cc(Br)c2cccnc12 | inactive |
| N=C(N)N | inactive |
| [O-][n+]1ccccc1SSc1cccc[n+]1[O-] | inactive |
| O=C(O)[C@H](CC(=O)N1C[C@H]2CCCC[C@H]2C1)Cc1ccccc1 | inactive |
| CC(C(=O)O)c1ccc(C(=O)c2cccs2)cc1 (centres undefined) | inactive |
| Cc1[nH]cnc1CN1CCc2c(c3ccccc3n2C)C1=O | inactive |
| CC1(C)[C@@H](O)CC[C@]2(C)[C@H]3C(=O)C=C4[C@@H]5C[C@@](C)(C(=O)O)CC[C@]5(C)CC[C@@]4(C)[C@]3(C)CC[C@@H]12 | inactive |
| COc1cc(/C=C/C(=O)N2CCN(CC(=O)N3CCCC3)CC2)cc(OC)c1OC | inactive |
| C[S+](CC[C@H](N)C(=O)O)C[C@H]1O[C@@H](n2cnc3c(N)ncnc32)[C@H](O)[C@@H]1O (some centres undefined) | inactive |
| CCCC(=O)OC[C@@H](OC(=O)CCC)[C@@H](OC(=O)CCC)[C@H](Cn1c2nc(=O)[nH]c(=O)c-2nc2cc(C)c(C)cc21)OC(=O)CCC | 39.8 µM (active) |
| CCCCC[C@H](O)/C=C/[C@@H]1[C@@H](C/C=C\CCCC(=O)O)[C@@H](O)C[C@H]1O | inactive |
| CC1(C)S[C@@H]2[C@H](NC(=O)[C@H](NC(=O)N3CCN(S(C)(=O)=O)C3=O)c3ccccc3)C(=O)N2[C@H]1C(=O)O | inactive |
| CCCSc1ccc2nc(NC(=O)OC)[nH]c2c1 | inactive |
| Nc1ccc(C(=O)O)c(O)c1 | inactive |
| Nc1c(CC(=O)O)cccc1C(=O)c1ccc(Br)cc1 | inactive |
| O=C1C(SCCO)=C(SCCO)C(=O)c2ccccc21 | 15.8 µM (active) |
| CN(C)c1ccc(C(=C2C=CC(=[N+](C)C)C=C2)c2ccccc2)cc1 | 50.1 µM (active) |
| CCOc1ccc2nc(S(N)(=O)=O)sc2c1 | inactive |

| SMILES | Potency |
| --- | --- |
| O=C(O)COc1ccc(C(=O)c2cccs2)c(Cl)c1Cl | inactive |
| c1ccc2sc(SN3CCOCC3)nc2c1 | inactive |
| Cc1cc(O)c2ccccc2c1O | inactive |
| CO/N=C(\C(=O)N[C@@H]1C(=O)N2C(C(=O)O)=C(COC(C)=O)CS[C@H]12)c1csc(N)n1 | inactive |
| COC1=C(OC)C(=O)c2ccccc2C1=O | 17.8 µM (active) |
| C=C(Nc1ccc(OCC)cc1)Nc1ccc(OCC)cc1 | inactive |
| Clc1ccccc1-c1nc(-c2ccncc2)no1 | inactive |
| Cc1c(N)c(=O)n(-c2ccccc2)n1C | inactive |
| O=C(/C=C/c1ccccc1)NCCO | inactive |
| C=CCN1C(=O)C(CC(C)C)NC1=S (centres undefined) | inactive |
| O=C1CN(/N=C/c2ccc(-c3ccc([N+](=O)[O-])cc3)o2)C(=O)N1 | inactive |
| COc1cc(NC(C)CCCN)c2ncccc2c1 (centres undefined) | 39.8 µM (active) |
| Cc1ccc(C(=O)c2ccc(CC(=O)O)n2C)cc1 | inactive |
| CCOC(=O)c1ccccc1O | inactive |
| Cc1nc2ccccc2n1Cc1ccc(Cl)cc1 | inactive |
| O=C1CC[C@@H](C(=O)N2CSC[C@H]2C(=O)O)N1 ([pGlu]-[Thz]-OH) | inactive |
| CC(C(=O)O)c1ccc2c(c1)[nH]c1ccc(Cl)cc12 (centres undefined) | inactive |
| COc1cc2c3cc1Oc1cc(ccc1O)C[C@@H]1c4c(cc(OC)c(O)c4Oc4ccc(cc4)C[C@@H]3N(C)CC2)CC[N+]1(C)C | inactive |
